Source: PubChem (National Center for Advancing Translational Sciences (NCATS))
ELG1 DNA repair: qHTS screen for small molecules that inhibit ELG1-dependent DNA repair in human embryonic kidney (HEK293T) cells expressing luciferase-tagged ELG1; 330,000 compounds, 2.3% hits; HEK293T ELG1-luciferase reporter, luminescence, 16 h; DNA damage induced by 5-fluorouridine; AID 504467, 2011; Potency, µM (highest dose often 46.1 µM), inactives show at the highest dose activity change, negative = inhibition, most hits filed as inhibitors; note: nearly all actives have a fitted effect of over 55% in size
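5-Fluorouridine DNA damage + compound/DMSO, 2,000 cells/well, 16 h, 37 °C/5% CO2. ONE-Glo, 30 min RT, luminescence. Readout = decrease in reporter signal.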
RORgamma inh: qHTS for inhibitors of ROR gamma transcriptional activity; Potency, µM (doses to about 53.6 µM), for the others: at the highest dose activity change, negative = inhibition, usual class: inhibitors; Drosophila S2 Gal4-RORgamma UAS-luciferase reporter, 20 h; 310,000 compounds, 5.4% hits; Nuclear receptor ROR-gamma (Mus musculus), P51450; AID 2551, 2010; note: nearly all actives have a fitted effect of over 60% in size
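Read-out: Photinus luciferase luminescence; inhibitors lower reporter signal. Insect Schneider cells with Gal4-ROR gamma fusion under metallothionein promoter, UAS reporter; 700 uM final copper sulfate induction, 20 hr, ambient temperature.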
DT40 TDP1 CPT: qHTS for Inhibitors of human tyrosyl-DNA phosphodiesterase 1 (TDP1): qHTS in cells in presence of CPT; 420,000 compounds, 12% hits; AID 686979, 2013; chicken DT40 Tdp1-/-;hTDP1 cells + 20 nM CPT, ATP luminescence, 48 h; Potency, µM (top dose mostly 46.2 µM), inactives show top-dose activity change, negative = growth inhibition, hits mostly inhibitors; note: nearly all actives have a fitted effect of over 55% in size
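Chicken DT40 Tdp1-/- cells stably complemented with human TDP1 were seeded at 400 cells/well in medium containing 20 nM camptothecin, exposed to pin-transferred compounds, and grown at 37 °C for at least 48 hr. Viability was read as ATP luminescence.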
ALOX12 inh: Primary qHTS assay for inhibitors of human arachidonate 12S-lipoxygenase (ALOX12): Round 2; Polyunsaturated fatty acid lipoxygenase ALOX12 (Homo sapiens), P18054; purified 12hLO, xylenol orange hydroperoxide absorbance; Potency, µM (top dose mostly 108 µM), for inactives: top-dose activity change, negative = inhibition, usual class: inhibitors; 580,000 compounds, 1.1% hits; AID 1671190, 2021
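Hydroperoxide product was detected by ferrous iron/xylenol orange as the 573 to 405 nm absorbance ratio. Arachidonic acid at 40 uM (final) was turned over for 30 min at room temperature by 150 nM human 12hLO, pH 7.0 Hepes buffer, after 15 min compound preincubation.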
VP16 counter: VP16 counterscreen qHTS for inhibitors of ROR gamma transcriptional activity; Drosophila S2 Gal4-VP16 UAS-luciferase, luminescence, 20 h; Potency, µM (highest dose often 53.6 µM), for the others: at the top dose activity, negative = inhibition, actives largely listed as inhibitors; 310,000 compounds, 3.5% hits; AID 2546, 2010;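 note: Gal4-VP16 expression switched on by copper sulfate through the metallothionein promoter; nearly all actives have a fitted effect of over 50% in size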
DT40 TDP1 no CPT: qHTS for Inhibitors of human tyrosyl-DNA phosphodiesterase 1 (TDP1): qHTS in cells in absence of CPT. Potency, µM (titrated, usually from 46.2 µM), for the others: top-dose activity change, negative = growth inhibition, most hits filed as inhibitors. 420,000 compounds, 15% hits. DT40 Tdp1-/- hTDP1 cells, no CPT, ATP luminescence, 48 h. AID 686978, 2013; note: nearly all actives have a fitted effect of over 55% in size
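A cellular qHTS used chicken DT40 cells lacking endogenous Tdp1 but carrying stably transfected human TDP1. Compounds were applied without camptothecin, and cell growth kinetics were judged by ATP-dependent luminescence after ≥48 hr.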
The depositor's hits bear a star; u = inconclusive; x = no result shown; [ ] = dose if it differs, or a comment. Most compounds without a hit are left out; they make up all but 15% or so of the library. Calls come from the whole dose curve; as a rule, active = well fitted curve in the direction sought with a large enough effect; inconclusive = small, poorly fitted or top-dose-only effect, or another doubt; inactive = no such curve, though single readings can be large; an effect the other way counts as inactive or inconclusive. % is set by controls: 0 for no effect and ±100 for the full control effect; potency is the fitted concentration of half-maximal effect.

SMILES	ELG1 DNA repair	RORgamma inh	DT40 TDP1 CPT	ALOX12 inh	VP16 counter	DT40 TDP1 no CPT
CCOc1ccc(-c2cc(C(=O)N3CCN(c4cccc(C(F)(F)F)c4)CC3)c3ccccc3n2)cc1	x	x	5.2µM*	5%	x	4.6µM*
CC(C)CC(=O)N1CC[C@@H]2COCCN(C)[C@@H]2C1	x	x	x	72%	x	x
Cc1cc(N2CCNC[C@H]2C)ccc1N1CCN[C@H](C)C1	x	x	x	40µM*	x	x
Cc1ccc2c(c1)C1CN(C)CCC1N2C(=O)Nc1ccc(Cl)cc1 (stereo unspecified)	u	28%	u	-3%	4%	26µM*
COc1ccccc1C(=O)N1[C@H]2CC[C@@H]1c1cnc(-c3ccc(F)cc3)nc1C2	x	x	x	9%	x	x
COC1C=CC23c4cc5c(cc4CN(CC2O)C3C1)OCO5 (stereo unspecified)	x	3.2µM*	2.1µM*	x	1.3µM*	1.3µM*
NNC(=O)CN1C(=O)CN=C(c2ccccc2)c2cc(Br)ccc21	0%	16%	2%	175%	-12%	-9%
COc1ccc2c(c1)/C(=C/c1cnc[nH]1)C(=O)N2	u	u	2.6µM*	10%	u	1.2µM*
COC(=O)C1=C(c2ccccc2OCc2ccccc2)C[C@@H]2CC[C@H]1N2C(=O)NCc1cccc(C(F)(F)F)c1	u	x	u	9%	x	16µM*
Cc1ccc(C(=O)NC2CC3CCC(C2)N3)cc1 (stereo unspecified)	7%	2%	-28%	-3%	8%	-10%
Cn1nc(C2CCCCC2)cc1[C@H]1CN2CC[C@H]1C[C@@H]2CNC(=O)Nc1ccccc1	x	x	x	-6%[176 µM]	x	x
O=[N+]([O-])c1ccc(N2CCOCC2)c2c1no[n+]2[O-]	x	x	0.18µM*	-1%	x	0.16µM*
CN(C)c1ccc(C(=O)NC[C@H]2C[C@@H]3CCN2C[C@@H]3CN2CCN(c3ccccn3)CC2)cc1	x	x	x	12%	x	x
COc1cccc(NC(=O)c2ccc3c(=O)n4nc(Nc5ccccc5OC)sc4nc3c2)c1	x	x	5.8µM*	0%	x	4.6µM*
COC(=O)C1=C(c2cccc(OCc3ccccc3)c2)C[C@@H]2CC[C@H]1N2C(=O)NCc1ccc2[nH]ccc2c1	u	x	u	6%	x	u
Cc1[nH]cnc1CN1C[C@H](c2ccc3c(c2)OCO3)[C@@H]2[C@H]1C1CCN2CC1	x	x	x	-16%	x	x
NCCCC[C@H](N[C@@H](CCc1ccccc1)C(=O)O)C(=O)N1CCC[C@H]1C(=O)O	4%	-30%	-2%	-2%	2%	u
COc1ccc(NP2(=O)OCC(C)(N)CO2)cc1 (stereo unspecified)	x	x	18%	-9%	x	-3%
Cn1nc(-c2ccc(F)cc2)cc1[C@H]1CN2CC[C@H]1C[C@@H]2CNC(=O)Nc1ccccc1	x	x	x	65%[176 µM]	x	x
N#CC1c2ccccc2-n2nncc2CN1C(=O)CCc1ccccc1 (stereo unspecified)	x	x	15µM*	1%	x	10µM*
Cc1ccccc1C(O)(Cc1ccccc1)C1CN2CCC1CC2 (stereo unspecified)	u	u	18µM*	u	0%	18µM*
CC(=O)OC1C(=O)[C@]2(C)C(O)CC3OC[C@]3(OC(C)=O)C2[C@@H](OC(=O)c2ccccc2)[C@]2(O)CC(O)C(C)=C1C2(C)C (stereo partly specified)	x	-22%	u	x	-12%	3.7µM*
COc1cccc(NC(=O)CCc2nc(-c3ccc(C(C)(C)C)cc3)no2)c1	x	x	u	-17%	x	u
CC(C)Nc1ccc(Nc2ccccc2)cc1	u	u	6.5µM*	u	u	6.5µM*
O=C1c2ccccc2S(=O)(=O)c2cc(C(=O)N3CCN(c4c(Cl)cncc4Cl)CC3)ccc21	x	x	u	-8%	x	15µM*
